Measurements: PubChem BioAssay AID1159580 (chemical genetic matrix, 2015)
Where “and” joins values, the source holds several entries; their conditions need not be identical. Identical values can stand only once. The campaign covered roughly 5,500 compounds. About 2,000 (36%) were called active. About 18% were inconclusive and are not listed. Cut-off read from the data, not from the text of the source: active = normalized growth mostly below about 0.91 (no sharp cut-off); inconclusive = no clear call, values can overlap the other calls; inactive = mostly above about 0.92. The list shows a part of the results.

Experiment: chemical genetic growth profiling, strain panel (AID 1159580);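 note: tested at 20 µM; growth read once vehicle control cultures reached saturation at 30 °C; 1 = growth at the plate median or of vehicle wells; lower values mean less growth of the strain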
Conditions: S. cerevisiae deletion strains, growth OD

Measured: normalized growth

CC(=O)OCC[N+](C)(C)C
active: locus YAL026C, strain drs2, stronger effect = lower value 1.1 [resistant] | locus YDR137W, strain rgp1, stronger effect = lower value 1.55 [resistant] | locus YDR159W, strain sac3, stronger effect = lower value 1.15 [resistant] | locus YDR195W, strain ref2 1.21 [resistant] | locus YLR221C, strain rsa3, stronger effect = lower value 1.1 [resistant] | locus YLR262C, strain YPT6 (second series), stronger effect = lower value 1.27 [resistant] | locus YNL248C, strain rpa49, stronger effect = lower value 1.12 [resistant] | locus YOR144C, strain elg1, stronger effect = lower value 1.09 [resistant] | locus YOR270C, strain vph1, stronger effect = lower value 0.749 | locus YPL256C, strain CLN2, stronger effect = lower value 1.24 [resistant] | locus YPR141C, strain kar3, stronger effect = lower value 1.09 [resistant]
inactive: locus YAL013W, strain DEP1, stronger effect = lower value 1.01 | locus YAL021C, strain ccr4, stronger effect = lower value 1.03 | locus YAL030W, strain snc1, stronger effect = lower value 1.02 | locus YBL061C, strain skt5, stronger effect = lower value 1.03 | locus YBR009C, strain hhf1, stronger effect = lower value 1.08 | locus YBR021W, strain FUR4, stronger effect = lower value 1.06 | locus YBR023C, strain chs3, stronger effect = lower value 1.05 | locus YBR171W, strain sec66, stronger effect = lower value 0.999 | locus YBR229C, strain ROT2, stronger effect = lower value 1.01 | locus YBR231C, strain swc5, stronger effect = lower value 1.03 | locus YBR279W, strain paf1, stronger effect = lower value 1.04 | locus YCL011C, strain gbp2, stronger effect = lower value 1.07 | locus YCL016C, strain dcc1, stronger effect = lower value 1.05 | locus YCL029C, strain bik1, stronger effect = lower value 1.04 | locus YCL069W, strain vba3, stronger effect = lower value 1.03 | locus YCR088W, strain abp1, stronger effect = lower value 1.02 | locus YDL005C, strain med2, stronger effect = lower value 1 | locus YDL035C, strain GPR1, stronger effect = lower value 0.961 | locus YDL040C, strain nat1, stronger effect = lower value 1.02 | locus YDL074C, strain BRE1, stronger effect = lower value 0.965 | locus YDL101C, strain DUN1, stronger effect = lower value 0.985 | locus YDL134C, strain PPH21, stronger effect = lower value 0.986 | locus YDL185W, strain tfp1, stronger effect = lower value 0.969 | locus YDL192W, strain arf1, stronger effect = lower value 1.02 | locus YDR001C, strain nth1, stronger effect = lower value 1.01 | locus YDR069C, strain doa4, stronger effect = lower value 1 | locus YDR101C, strain arx1, stronger effect = lower value 1.07 | locus YDR162C, strain NBP2, stronger effect = lower value 0.948 | locus YDR297W, strain sur2, stronger effect = lower value 1.02 | locus YDR318W, strain mcm21, stronger effect = lower value 1.01 | locus YDR334W, strain swr1, stronger effect = lower value 1.03 | locus YDR335W, strain msn5, stronger effect = lower value 1 | locus YDR388W, stronger effect = lower value 1.02 | locus YDR392W, strain spt3, stronger effect = lower value 1.13 | locus YDR502C, strain sam2, stronger effect = lower value 1.01 | locus YEL003W, strain gim4, stronger effect = lower value 1.01 | locus YEL037C, strain rad23, stronger effect = lower value 1.03 | locus YEL061C, strain CIN8 (second series), stronger effect = lower value 1.03 | locus YEL061C, strain CIN8, stronger effect = lower value 0.993 | locus YER015W, strain faa2, stronger effect = lower value 1.07 | locus YER016W, strain bim1, stronger effect = lower value 1.02 | locus YER110C, stronger effect = lower value 1.01 | locus YER111C, strain swi4, stronger effect = lower value 1.02 | locus YER155C, strain BEM2 (second series), stronger effect = lower value 1.11 | locus YER155C, strain BEM2, stronger effect = lower value 1.02 | locus YER167W, strain BCK2, stronger effect = lower value 1.01 | locus YFR010W, strain ubp6, stronger effect = lower value 1.01 | locus YGL078C, strain dbp3, stronger effect = lower value 1.03 | locus YGL086W, strain mad1, stronger effect = lower value 1.01 | locus YGL167C, strain pmr1, stronger effect = lower value 1.01 | locus YGL173C, strain kem1, stronger effect = lower value 1.02 | locus YGL227W, strain vid30, stronger effect = lower value 1.02 | locus YGL240W, strain doc1, stronger effect = lower value 1.11 | locus YGL248W, strain PDE1, stronger effect = lower value 0.99 | locus YGL253W, strain hxk2, stronger effect = lower value 1.03 | locus YGR135W, strain pre9, stronger effect = lower value 0.996 | locus YGR252W, strain gcn5, stronger effect = lower value 0.943 | locus YHR013C, strain ard1, stronger effect = lower value 1.11 | locus YHR027C, strain rpn1, stronger effect = lower value 1.02 | locus YHR030C, strain SLT2, stronger effect = lower value 1.01 and 1.08 | locus YHR079C, strain IRE1 (second series), stronger effect = lower value 1.02 | locus YHR079C, strain IRE1, stronger effect = lower value 1.1 | locus YHR094C, strain hxt1, stronger effect = lower value 1.02 | locus YHR129C, strain ARP1, stronger effect = lower value 1.01 | locus YHR142W, strain chs7, stronger effect = lower value 1.1 | locus YHR200W, strain rpn10, stronger effect = lower value 1.02 | locus YIL066C, strain RNR3, stronger effect = lower value 0.988 | locus YIL073C, strain SPO22, stronger effect = lower value 0.973 | locus YIL125W, strain kgd1, stronger effect = lower value 1.03 | locus YIR030C, strain dcg1, stronger effect = lower value 1.06 | locus YJL092W, strain hpr5, stronger effect = lower value 1.02 | locus YJL095W, strain BCK1 (second series), stronger effect = lower value 1.02 | locus YJL095W, strain BCK1, stronger effect = lower value 0.928 and 1.07 | locus YJL115W, strain asf1, stronger effect = lower value 1.03 | locus YJL129C, strain trk1, stronger effect = lower value 1.09 | locus YJL134W, strain LCB3, stronger effect = lower value 1.02 | locus YJL154C, strain vps35, stronger effect = lower value 1.03 | locus YJL164C, strain tpk1, stronger effect = lower value 1.05 | locus YJL166W, strain qcr8, stronger effect = lower value 1.04 | locus YJL168C, strain set2, stronger effect = lower value 1.03 | locus YJL187C, strain SWE1 (second series), stronger effect = lower value 0.951 | locus YJL187C, strain SWE1, stronger effect = lower value 1.02 | locus YJR043C, strain POL32, stronger effect = lower value 0.994 | locus YJR066W, strain TOR1, stronger effect = lower value 1.03 | locus YJR075W, strain HOC1, stronger effect = lower value 0.978 | locus YKL009W, strain mrt4, stronger effect = lower value 0.945 | locus YKL068W, stronger effect = lower value 1.01 | locus YKL085W, strain MDH1 (second series), stronger effect = lower value 1.01 | locus YKL085W, strain MDH1, stronger effect = lower value 1.01 | locus YKL160W, strain elf1, stronger effect = lower value 1.03 | locus YKR001C, strain vps1, stronger effect = lower value 0.975 | locus YKR026C, strain gcn3, stronger effect = lower value 1.03 | locus YKR091W, strain srl3, stronger effect = lower value 1.02 | locus YLL001W, strain dnm1, stronger effect = lower value 1.02 | locus YLL026W, stronger effect = lower value 1.03 | locus YLL041C, strain sdh2, stronger effect = lower value 1.02 | locus YLR027C, strain aat2, stronger effect = lower value 1.02 | locus YLR039C, strain RIC1, stronger effect = lower value 0.756 | locus YLR058C, strain SHM2, stronger effect = lower value 0.972 | locus YLR102C, strain apc9, stronger effect = lower value 1.01 | locus YLR113W, strain HOG1, stronger effect = lower value 1.14 | locus YLR258W, strain gsy2, stronger effect = lower value 1.04 | locus YLR262C, strain YPT6, stronger effect = lower value 0.801 | locus YLR268W, strain sec22, stronger effect = lower value 0.967 | locus YLR320W, strain mms22, stronger effect = lower value 1.1 | locus YLR330W, strain CHS5, stronger effect = lower value 0.998 | locus YLR342W, strain FKS1 (second series), stronger effect = lower value 0.986 | locus YLR342W, strain FKS1, stronger effect = lower value 1.01 | locus YLR357W, strain rsc2, stronger effect = lower value 1.12 | locus YLR370C, strain arc18, stronger effect = lower value 1.03 | locus YLR371W, strain rom2, stronger effect = lower value 1.08 | locus YLR384C, strain iki3, stronger effect = lower value 1.02 | locus YLR418C, strain cdc73, stronger effect = lower value 0.99 | locus YML016C, strain PPZ1, stronger effect = lower value 0.993 | locus YML032C, strain rad52, stronger effect = lower value 0.918 | locus YML120C, strain ndi1, stronger effect = lower value 1.04 | locus YML124C, strain tub3, stronger effect = lower value 1 | locus YMR058W, strain fet3, stronger effect = lower value 1.05 | locus YMR078C, strain ctf18, stronger effect = lower value 1.02 | locus YMR125W, strain sto1, stronger effect = lower value 1.05 | locus YMR129W, stronger effect = lower value 1.02 | locus YMR205C, strain PFK2, stronger effect = lower value 1.08 | locus YMR223W, strain ubp8, stronger effect = lower value 0.978 | locus YMR231W, strain pep5, stronger effect = lower value 0.993 | locus YMR307W, strain GAS1, stronger effect = lower value 1.07 | locus YNL067W, strain RPL9B, stronger effect = lower value 0.961 | locus YNL071W, strain lat1, stronger effect = lower value 1.04 | locus YNL183C, strain NPR1, stronger effect = lower value 1.04 | locus YNL209W, strain ssb2, stronger effect = lower value 1.02 | locus YNL233W, strain BNI4, stronger effect = lower value 0.973 | locus YNL250W, strain rad50, stronger effect = lower value 1.02 | locus YNL271C, strain bni1, stronger effect = lower value 1.01 | locus YNL298W, strain CLA4, stronger effect = lower value 1.01 | locus YNL307C, strain MCK1, stronger effect = lower value 1.03 | locus YNL322C, strain KRE1 (second series), stronger effect = lower value 1.07 | locus YNL322C, strain KRE1, stronger effect = lower value 1.02 | locus YNR049C, strain mso1, stronger effect = lower value 1.01 | locus YNR052C, strain pop2, stronger effect = lower value 1.02 | locus YOL012C, strain htz1 1.26 | locus YOL147C, strain pex11, stronger effect = lower value 1.03 | locus YOR001W, strain rrp6, stronger effect = lower value 0.99 | locus YOR061W, strain CKA2, stronger effect = lower value 0.994 | locus YOR069W, strain VPS5, stronger effect = lower value 1.01 | locus YOR070C, strain gyp1, stronger effect = lower value 1.02 | locus YOR080W, strain dia2, stronger effect = lower value 1.02 | locus YOR083W, strain WHI5, stronger effect = lower value 1.05 | locus YOR106W, strain vam3, stronger effect = lower value 1.08 | locus YOR136W, strain idh2, stronger effect = lower value 1.02 | locus YOR184W, strain ser1, stronger effect = lower value 0.988 | locus YOR231W, strain MKK1, stronger effect = lower value 1.08 | locus YOR265W, strain rbl2, stronger effect = lower value 1.02 | locus YOR290C, strain snf2, stronger effect = lower value 1.06 | locus YOR316C, strain cot1, stronger effect = lower value 1.01 | locus YPL051W, strain arl3, stronger effect = lower value 1.05 | locus YPL055C, strain LGE1, stronger effect = lower value 0.982 | locus YPL078C, strain atp4, stronger effect = lower value 1.04 | locus YPL106C, strain sse1, stronger effect = lower value 1.02 | locus YPL240C, strain hsp82, stronger effect = lower value 1.01 | locus YPL241C, strain CIN2, stronger effect = lower value 1 | locus YPR119W, strain clb2, stronger effect = lower value 1.01 | locus YPR163C, strain tif3, stronger effect = lower value 1.01 | locus YPR167C, strain met16, stronger effect = lower value 1.03 | strain wtn01, stronger effect = lower value 0.996
